Compound activity as filed in PubChem.
Most compounds without a hit are left out; they make up all but 1.3% or so of the library.
RXFP1 ag – activates the human relaxin receptor RXFP1; Q9HBX9; HEK293T-RXFP1 cAMP TR-FRET, 30 min; response scale: percent of porcine relaxin response, buffer zero; Potency, µM (highest dose often 57.5 µM), for the others: at the highest dose activation, hits mostly activators; 370,000 tested, 0.3% active; active = well fitted activation curve with a large enough effect; inconclusive = small, poorly fitted or top-dose-only effect; also: potency is read from the fitted curve at half-maximal effect; % is scaled to controls: 0 for no effect and ±100 for the full control effect; nearly all actives have a fitted effect of over 60% in size
Target sequence (Q9HBX9 whole entry, looked up): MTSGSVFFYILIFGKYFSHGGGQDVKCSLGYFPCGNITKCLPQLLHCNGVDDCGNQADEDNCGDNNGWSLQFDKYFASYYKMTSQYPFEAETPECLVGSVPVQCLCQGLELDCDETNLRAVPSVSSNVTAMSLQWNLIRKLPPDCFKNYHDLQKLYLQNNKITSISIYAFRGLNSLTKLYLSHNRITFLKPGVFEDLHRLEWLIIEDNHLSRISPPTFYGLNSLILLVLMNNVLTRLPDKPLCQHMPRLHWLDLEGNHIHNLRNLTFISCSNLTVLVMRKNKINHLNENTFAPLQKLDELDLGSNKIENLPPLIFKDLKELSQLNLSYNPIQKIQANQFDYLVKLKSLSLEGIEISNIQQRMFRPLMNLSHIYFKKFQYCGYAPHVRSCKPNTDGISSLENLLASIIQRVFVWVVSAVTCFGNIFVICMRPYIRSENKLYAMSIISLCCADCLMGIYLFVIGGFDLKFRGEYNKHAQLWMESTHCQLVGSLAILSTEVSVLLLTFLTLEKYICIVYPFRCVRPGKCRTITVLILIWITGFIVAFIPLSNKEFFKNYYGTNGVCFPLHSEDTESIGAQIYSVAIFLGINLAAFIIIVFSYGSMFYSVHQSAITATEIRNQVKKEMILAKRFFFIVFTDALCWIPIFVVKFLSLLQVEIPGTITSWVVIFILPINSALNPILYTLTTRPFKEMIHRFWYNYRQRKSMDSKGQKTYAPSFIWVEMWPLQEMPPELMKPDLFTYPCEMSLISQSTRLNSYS
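cAMP rise read by TR-FRET after 30 min, 37C compound exposure (up to 58 uM) in RXFP1-transfected HEK293 cells with Ro 20174 present. EC50 from Hill-equation fits, with 29 nM porcine relaxin as 100% and buffer as basal.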
Akt phos inh – blocks phosphorylation of Akt. Neuro2A IGF-stimulated pAkt S473 HTRF, 20 min; stronger effect = lower value. activity change, % for hits at 50 µM. 360,000 tested, 0.32% active. AID 651550; in the data active = activity change below about -80%; inconclusive = mostly about -51% to -80%; also: % is scaled to controls: 0 for no effect and ±100 for the full control effect
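Neuro2A cells (4,500/well, DMEM with 0.5% FBS) were treated with compound at a single 50 µM final concentration, stimulated with 6 nM IGF for 20 min at 37 °C, and lysed. Phospho-Akt Ser473 was read by HTRF as 665/615 ratio ×10^4.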
gsp antagonist – antagonists of gsp mutant (McCune-Albright syndrome); gsp-mutant cells, cAMP HTRF, 30 min; AID 624288; 340,000 tested, 0.4% active; Potency, µM (titrated, usually from 76.9 µM), without a hit: at the highest dose activity change, negative = inhibition, usual class: inhibitors; calls by dose curve; cell line not stated here;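 also: intracellular cAMP measured with PDE inhibitor Ro 20-1724 present during compound exposure; potency is read from the fitted curve at half-maximal effect; % is scaled to controls: 0 for no effect and ±100 for the full control effect; nearly all actives have a fitted effect of over 65% in size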
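G418-selected cells were plated in DMEM/10% FBS for 16-24 h at 37C, then treated with compounds plus the PDE inhibitor […] (300 uM solution added) for 30 min at 37C. Intracellular cAMP was measured by HTRF after 30 min lysis at room temperature.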
RXFP1 antag – antagonists of human relaxin receptor RXFP1; HEK293-RXFP1, relaxin-stimulated cAMP HTRF, 30 min; stronger effect = lower value; activity change, negative = inhibition, % at 57.5 µM; 350,000 tested, 0.59% active;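 active = activity change of -60% or lower, but not beyond a set lower limit; inconclusive = change between -60% and -40%, or beyond the set limit; inactive = change above -40%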; also: % is scaled to controls: 0 for no effect and ±100 for the full control effect
gsp agonist – gsp mutant agonism | Potency, µM (series often up to 76.9 µM), without a hit: at the top dose activation (cAMP increase), hits mostly activators | AID 624287 | 340,000 tested, 0.13% active | gsp mutant cells, cAMP HTRF, 30 min; active = well fitted activation curve with a large enough effect; inconclusive = small, poorly fitted or top-dose-only effect, or another doubt; inactive = no such curve, though single readings can be large or run the other way; cell line not stated here;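 also: phosphodiesterase inhibitor Ro 20-1724 added with compounds to block cAMP breakdown; potency is read from the fitted curve at half-maximal effect; nearly all actives have a fitted effect of over 60% in size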
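Cells stably selected in G418 were plated at 2000/well, grown 16-24 hr, then given compounds in DMSO with the PDE inhibitor […] (300 uM solution added) for 30 min at 37C; cAMP was read by HTRF.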
TSHR antag – blocks TSH signaling through the human TSH receptor | 330,000 tested, 0.2% active | TSHR-expressing cells, TSH-stimulated cAMP HTRF, 2 h; stronger effect = lower value | activity change, negative = inhibition, % at 11.5 µM | AID 504810 | P16473;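 active = activity change below a set negative limit, meaning inhibition stronger than a set level, cut at about -70% in these data; inconclusive = activity change between two set negative limits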; also: % is scaled to controls: 0 for no effect and ±100 for the full control effect
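Antagonism was scored as loss of TSH-driven cAMP in TSHR cells, stimulated with 4nM TSH (EC80) for 2 hours at 37 deg C and detected by homogeneous HTRF competition immunoassay.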
The depositor's hits bear a star; i = inactive; ? = inconclusive; / = no result shown; [ ] = remark or other dose.

SMILES	RXFP1 ag	Akt phos inh	gsp antagonist	RXFP1 antag	gsp agonist	TSHR antag
Cc1ccc(C)c(N(C(=O)c2snc(C(N)=O)c2N)C(C(=O)NCC2CCCO2)c2ccc(C)o2)c1 (stereo unspecified)	1%	i	-15%	-87*	-6%[15.4 µM]	1
O=S(=O)(NCC1CN(S(=O)(=O)c2c(F)cccc2F)C1)c1ccc2c(c1)OCCO2	-1%	/	/	/	/	-12
CCc1noc(-c2ccc(N3CCCCC3)c([N+](=O)[O-])c2)n1	8%	/	/	/	/	/
O=c1[nH]c2ccc(S(=O)(=O)N3CCC(Cc4ccccc4)CC3)cc2o1	2%	i	25µM*	-6	8%	-20
COC(=O)c1nn(-c2ccccc2)c(Sc2ccccc2)c1/C=N/O	2%	-107%*	0%	-10	18%	11
COc1ccc(-c2cc(C(F)(F)F)c(C#N)c(=O)[nH]2)cc1	8%	i	-31%	-27	19%	-23
CCOC(=O)C(=CNc1ccccc1Cl)C(=O)OCC	-4%	i	-20%	-8	-19%	19
CCCCOCCCNc1ncnc2c1[nH]c1ccccc12	-3%	i	7.9µM*	-3	0%	?
COc1ccc2nc3oc(C(=O)NCCCOC(C)C)cc3cc2c1	6%	i	50µM*	-7	?	16
CC(NC(=O)c1cc(COc2ccc3ncccc3c2)on1)c1ccc(F)cc1 (stereo unspecified)	0%	i	28µM*	-12	-6%	-27
Cc1sc2ncnc(N3CCC(C(=O)NCC(=O)Nc4ccc(F)c(F)c4)CC3)c2c1C	2%	i	40µM*	-36	-8%	-13
Cc1nc(N)sc1-c1csc(Nc2ccccn2)n1	1%	-110%*	-2%	-5	11%	-6
COc1ccc(-c2oc3ncn4nc(Cc5ccccc5)nc4c3c2-c2ccc(OC)cc2)cc1	2%	?	10µM*	-17	-36%	2
CCC(C)NC(=O)CN1C(=O)CSc2ccc(S(=O)(=O)N3CCCC3)cc21 (stereo unspecified)	-2%	i	7%	16	-40%	-125*
CCC1(CC)NC(=O)N(CC(=O)Nc2ccc(OCc3ccccc3)cc2)C1=O	/	i	5%	-5	8%[15.4 µM]	-3
CC(C)CSC1=NSC2=NC(=O)/C(=C\c3cccs3)C(=N)N12	0%	i	-13%	-5	-15%[15.4 µM]	-5
c1ccc(CCNCCCOc2cccc3ccccc23)cc1	1%	i	4%	-95*	-40%	12
CCCSc1nnc(NC(=O)CSc2sc3c(O)cc(=O)[nH]c3c2C#N)s1	11%	i	0%	-26	23%	-2
COc1ccc(OCCN(C)Cc2c(O)ccc3ccccc23)cc1	-1%	i	-12%	-11	-8%	10
Cc1ccc(-c2ccc(CCC(=O)O)n2-c2ccc(C(=O)O)cc2)cc1	-2%	i	-5%	2	-28%	2
Cc1ccc(-c2c(C(=O)Nc3ccccc3C)c(C)[nH]c(=S)c2C#N)o1	28µM*	i	18%	-2	13%[15.4 µM]	2
COc1ccccc1NC(=O)CSc1nc(=O)n2cc(C)ccc2n1	23%	i	15%	3	18µM*	4
CCCCCCCCn1c2c(c(=N)c3ccccc31)CCC2	-1%	i	-5%	-18	26%[15.4 µM]	15
CC(C)C[C@H]1CN(CCCC[C@H]2CNC(=O)C(=O)N2CC2CCCCC2)C(=O)C(=O)N1CCC1CCCCC1	/	i	/	/	/	/
CCCCOC(=O)c1ccc(NC(=O)c2cc(-c3cccs3)on2)cc1	9%	/	/	/	/	/
CCCCSc1nc2sc3c(c2c(=O)[nH]1)CCC3	-2%	i	12%	-3	20%	7
CCOc1ccc(-n2c(SCC(=O)Nc3cccc(Cl)c3)nc3c(oc4ccccc43)c2=O)cc1	1%	/	/	/	/	/
CC(=O)SC[C@@H](C)C(=O)N1CCC[C@H]1C(=O)N[C@@H](Cc1ccccc1)C(=O)O	/	/	/	14	/	/
